Reference: the supplement of paper PMC10849652
Of roughly 7,900 targets only a part is listed; those with a hit were picked by preference. About 0.6% of all pairs of compound and target were hits. A number with no mark means an inactive call.

How the values were obtained:
Assay in all cases: log2 fold change, soluble protein after heating vs DMSO (PISA); higher = thermal stabilisation; K562 cells, 10 uM, 30 min; active = over 0.2 and 3.5 SD of the protein, either way, in both replicates (recomputed)
saracatinib = compound: CN1CCN(CCOc2cc(OC3CCOCC3)c3c(Nc4c(Cl)ccc5c4OCO5)ncnc3c2)CC1 [saracatinib]
Outline: (§1)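 Values are thermal stability changes relative to control samples and are taken from duplicates. They are stated as log2 fold changes. Before quantification by TMTpro 16plex LC-MS/MS with equalised channel sums, K562 cells at 2×10^6 cells/mL were treated with 10 μM compound for 30 min, heated in aliquots for 3 min across 48°C-58°C, pooled, extracted in PBS with 0.5% NP-40 at 4°C, and centrifuged at 21,000xg for 90 min to give the soluble supernatant.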

alvocidib = compound: CN1CC[C@H](c2c(O)cc(O)c3c(=O)cc(-c4ccccc4Cl)oc23)[C@H](O)C1 [alvocidib]
Outline: as §1

Tubastatin A = compound: CN1CCc2c(c3ccccc3n2Cc2ccc(C(=O)NO)cc2)C1 [Tubastatin A]
Outline: as §1

[1] = compound: CNC(=O)C1=CC=CC=C1NC2=NC(=NC=C2Cl)NC3=C(C=C(C=C3)N4CCOCC4)OC
Outline: as §1

defactinib = compound: CNC(=O)c1ccc(Nc2ncc(C(F)(F)F)c(NCc3nccnc3N(C)S(C)(=O)=O)n2)cc1 [defactinib]
Outline: as §1

rucaparib = compound: CNCc1ccc(-c2[nH]c3cc(F)cc4c3c2CCNC4=O)cc1 [rucaparib]
Outline: as §1

[2] = compound: CNc1nc(-c2ccc3c(N)n[nH]c3c2)cc(N2C[C@@H](C(=O)NC3CCCCC3)CC[C@H]2C)n1
Outline: as §1

encorafenib = compound: COC(=O)N[C@@H](C)CNc1nccc(-c2cn(C(C)C)nc2-c2cc(Cl)cc(NS(C)(=O)=O)c2F)n1 [encorafenib]
Outline: as §1

[3] = compound: COC(=O)[C@H](CCSC)NC(=O)C1=C(C=C(C=C1)NC[C@H](CS)N)C2=CC=CC=C2
Outline: as §1

[4] = compound: COC1=CC=C(C=C1)CN2C=CC3=C2C=C(C=C3)C(=O)NO
Outline: as §1

zotarolimus = compound: CO[C@H]1C[C@@H]2CC[C@@H](C)[C@@](O)(O2)C(=O)C(=O)N2CCCC[C@H]2C(=O)O[C@H]([C@H](C)C[C@@H]2CC[C@H](n3cnnn3)[C@H](OC)C2)CC(=O)[C@H](C)/C=C(\C)[C@@H](O)[C@@H](OC)C(=O)[C@H](C)C[C@H](C)/C=C/C=C/C=C/1C [zotarolimus]
Outline: as §1

idasanutlin = compound: COc1cc(C(=O)O)ccc1NC(=O)[C@@H]1N[C@@H](CC(C)(C)C)[C@](C#N)(c2ccc(Cl)cc2F)[C@H]1c1cccc(Cl)c1F [idasanutlin]
Outline: as §1

alisertib = compound: COc1cc(Nc2ncc3c(n2)-c2ccc(Cl)cc2C(c2c(F)cccc2OC)=NC3)ccc1C(=O)O [alisertib]
Outline: as §1

[5] = compound: COc1cc2nc(-c3cc(F)ccc3O)nc(N[C@@H]3CNC[C@H]3C(C)(C)O)c2cc1OC
Outline: as §1

gefitinib = compound: COc1cc2ncnc(Nc3ccc(F)c(Cl)c3)c2cc1OCCCN1CCOCC1 [gefitinib]
Outline: as §1

[6] = compound: COc1cccc2cc(-c3nc([C@H]4CC[C@H](C(=O)O)CC4)n4ncnc(N)c34)[nH]c12
Outline: as §1

lapatinib = compound: CS(=O)(=O)CCNCc1ccc(-c2ccc3ncnc(Nc4ccc(OCc5cccc(F)c5)c(Cl)c4)c3c2)o1 [lapatinib]
Outline: as §1

pictilisib = compound: CS(=O)(=O)N1CCN(Cc2cc3nc(-c4cccc5[nH]ncc45)nc(N4CCOCC4)c3s2)CC1 [pictilisib]
Outline: as §1

sotrastaurin = compound: CN1CCN(c2nc(C3=C(c4c[nH]c5ccccc45)C(=O)NC3=O)c3ccccc3n2)CC1 [sotrastaurin]
Outline: as §1

filanesib = compound: CON(C)C(=O)N1N=C(c2cc(F)ccc2F)S[C@@]1(CCCN)c1ccccc1 [filanesib]
Outline: as §1

Sequence of UniProt Q8N573 (Q8N573 whole entry, looked up): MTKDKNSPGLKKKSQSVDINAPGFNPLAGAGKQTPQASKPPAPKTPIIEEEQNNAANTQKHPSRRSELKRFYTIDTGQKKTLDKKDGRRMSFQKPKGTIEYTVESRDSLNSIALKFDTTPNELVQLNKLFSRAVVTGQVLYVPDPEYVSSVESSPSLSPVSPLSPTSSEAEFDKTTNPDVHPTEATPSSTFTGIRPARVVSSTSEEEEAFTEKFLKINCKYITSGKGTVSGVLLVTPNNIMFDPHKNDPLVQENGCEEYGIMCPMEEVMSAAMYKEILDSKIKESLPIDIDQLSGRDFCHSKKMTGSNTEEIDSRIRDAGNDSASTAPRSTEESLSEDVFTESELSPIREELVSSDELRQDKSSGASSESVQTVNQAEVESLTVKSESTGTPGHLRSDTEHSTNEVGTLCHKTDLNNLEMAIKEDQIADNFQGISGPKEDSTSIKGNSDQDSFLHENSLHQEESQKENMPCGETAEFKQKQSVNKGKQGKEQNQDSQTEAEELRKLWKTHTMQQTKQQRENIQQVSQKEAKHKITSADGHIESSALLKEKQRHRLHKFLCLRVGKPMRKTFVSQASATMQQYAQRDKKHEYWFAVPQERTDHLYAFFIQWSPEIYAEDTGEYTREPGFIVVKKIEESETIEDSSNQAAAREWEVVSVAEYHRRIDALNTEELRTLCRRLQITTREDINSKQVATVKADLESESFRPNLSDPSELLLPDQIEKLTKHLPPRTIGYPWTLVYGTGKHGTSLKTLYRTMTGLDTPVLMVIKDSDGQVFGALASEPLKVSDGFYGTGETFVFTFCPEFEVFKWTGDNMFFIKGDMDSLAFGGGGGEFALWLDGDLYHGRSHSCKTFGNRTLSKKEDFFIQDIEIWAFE
Sequence of UniProt Q5VVJ2 (Q5VVJ2 whole entry, looked up): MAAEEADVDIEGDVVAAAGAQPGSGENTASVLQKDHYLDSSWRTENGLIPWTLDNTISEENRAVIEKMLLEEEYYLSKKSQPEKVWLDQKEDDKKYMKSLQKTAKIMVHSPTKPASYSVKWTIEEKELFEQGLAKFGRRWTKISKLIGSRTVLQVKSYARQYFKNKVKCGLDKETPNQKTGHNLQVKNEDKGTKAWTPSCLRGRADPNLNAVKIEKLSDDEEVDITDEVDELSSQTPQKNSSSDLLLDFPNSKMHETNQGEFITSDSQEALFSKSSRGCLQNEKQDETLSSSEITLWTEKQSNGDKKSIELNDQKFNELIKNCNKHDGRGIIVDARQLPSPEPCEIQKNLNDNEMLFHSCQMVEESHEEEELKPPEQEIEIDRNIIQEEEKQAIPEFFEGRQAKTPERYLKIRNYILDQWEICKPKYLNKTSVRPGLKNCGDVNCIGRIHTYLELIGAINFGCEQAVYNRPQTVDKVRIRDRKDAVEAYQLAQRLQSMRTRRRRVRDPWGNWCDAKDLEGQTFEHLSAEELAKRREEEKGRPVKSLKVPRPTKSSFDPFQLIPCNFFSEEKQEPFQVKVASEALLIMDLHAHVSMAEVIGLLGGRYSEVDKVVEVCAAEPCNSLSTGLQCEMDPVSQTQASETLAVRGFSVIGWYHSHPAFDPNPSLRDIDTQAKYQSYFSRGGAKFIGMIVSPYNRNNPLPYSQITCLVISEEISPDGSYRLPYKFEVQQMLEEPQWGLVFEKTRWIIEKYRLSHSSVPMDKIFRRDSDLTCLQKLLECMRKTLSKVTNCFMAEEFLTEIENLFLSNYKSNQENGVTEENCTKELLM
Sequence of UniProt Q14978 (Q14978 whole entry, looked up): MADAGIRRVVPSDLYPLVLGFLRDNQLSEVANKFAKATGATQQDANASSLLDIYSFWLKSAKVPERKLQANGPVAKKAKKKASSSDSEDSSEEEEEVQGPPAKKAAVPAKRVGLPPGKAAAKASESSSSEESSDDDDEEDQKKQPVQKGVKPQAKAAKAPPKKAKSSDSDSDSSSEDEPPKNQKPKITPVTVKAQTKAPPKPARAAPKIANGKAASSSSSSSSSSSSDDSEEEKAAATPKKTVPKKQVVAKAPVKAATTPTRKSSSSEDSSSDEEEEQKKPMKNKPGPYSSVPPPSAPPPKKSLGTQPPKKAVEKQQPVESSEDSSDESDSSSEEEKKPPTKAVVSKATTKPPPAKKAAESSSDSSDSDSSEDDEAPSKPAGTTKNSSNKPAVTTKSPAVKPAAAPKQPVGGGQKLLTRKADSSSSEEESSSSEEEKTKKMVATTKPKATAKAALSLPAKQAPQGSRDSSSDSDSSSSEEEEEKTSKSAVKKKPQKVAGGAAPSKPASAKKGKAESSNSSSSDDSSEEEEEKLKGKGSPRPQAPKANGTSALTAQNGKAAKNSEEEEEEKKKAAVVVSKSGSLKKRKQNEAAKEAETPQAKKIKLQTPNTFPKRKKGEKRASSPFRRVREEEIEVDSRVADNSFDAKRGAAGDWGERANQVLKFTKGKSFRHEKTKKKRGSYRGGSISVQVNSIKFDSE
Sequence of UniProt O75052 (O75052 whole entry, looked up): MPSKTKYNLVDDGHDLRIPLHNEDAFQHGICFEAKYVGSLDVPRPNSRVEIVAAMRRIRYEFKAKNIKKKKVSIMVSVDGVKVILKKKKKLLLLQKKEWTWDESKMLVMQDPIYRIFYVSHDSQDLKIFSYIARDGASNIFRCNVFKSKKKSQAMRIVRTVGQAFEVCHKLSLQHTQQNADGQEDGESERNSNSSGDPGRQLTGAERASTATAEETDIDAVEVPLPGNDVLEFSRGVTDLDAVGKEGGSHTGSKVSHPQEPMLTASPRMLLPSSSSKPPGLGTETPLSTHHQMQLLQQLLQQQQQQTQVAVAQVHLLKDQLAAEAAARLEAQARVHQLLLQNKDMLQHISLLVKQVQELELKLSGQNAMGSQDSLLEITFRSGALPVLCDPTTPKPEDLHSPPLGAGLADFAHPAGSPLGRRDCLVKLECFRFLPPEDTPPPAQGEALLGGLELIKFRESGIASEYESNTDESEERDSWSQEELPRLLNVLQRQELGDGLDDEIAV
Sequence of UniProt Q8IXH7 (Q8IXH7 whole entry, looked up): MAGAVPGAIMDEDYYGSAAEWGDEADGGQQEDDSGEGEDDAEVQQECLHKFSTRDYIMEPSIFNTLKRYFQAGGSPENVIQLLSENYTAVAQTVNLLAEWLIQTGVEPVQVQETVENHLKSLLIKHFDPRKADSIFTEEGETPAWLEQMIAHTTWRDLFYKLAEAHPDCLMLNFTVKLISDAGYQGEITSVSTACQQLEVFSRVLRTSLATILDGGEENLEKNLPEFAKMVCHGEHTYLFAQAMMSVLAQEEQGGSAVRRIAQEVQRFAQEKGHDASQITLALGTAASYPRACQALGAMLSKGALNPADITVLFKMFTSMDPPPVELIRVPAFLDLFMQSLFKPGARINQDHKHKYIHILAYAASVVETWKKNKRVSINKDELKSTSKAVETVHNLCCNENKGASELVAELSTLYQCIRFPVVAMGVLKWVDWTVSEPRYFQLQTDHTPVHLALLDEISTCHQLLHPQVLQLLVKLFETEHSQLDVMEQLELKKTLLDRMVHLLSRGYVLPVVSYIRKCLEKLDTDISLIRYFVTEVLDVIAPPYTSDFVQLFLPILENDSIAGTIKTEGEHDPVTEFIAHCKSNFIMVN
Sequence of UniProt Q86TA1 (Q86TA1 whole entry, looked up): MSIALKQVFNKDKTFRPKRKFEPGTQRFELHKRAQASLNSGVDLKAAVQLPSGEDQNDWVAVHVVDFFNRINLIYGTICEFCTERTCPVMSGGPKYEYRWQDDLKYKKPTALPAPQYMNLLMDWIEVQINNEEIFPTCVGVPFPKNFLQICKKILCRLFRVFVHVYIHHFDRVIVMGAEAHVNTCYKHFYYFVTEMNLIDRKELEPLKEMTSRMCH
Sequence of UniProt Q96H55 (Q96H55 whole entry, looked up): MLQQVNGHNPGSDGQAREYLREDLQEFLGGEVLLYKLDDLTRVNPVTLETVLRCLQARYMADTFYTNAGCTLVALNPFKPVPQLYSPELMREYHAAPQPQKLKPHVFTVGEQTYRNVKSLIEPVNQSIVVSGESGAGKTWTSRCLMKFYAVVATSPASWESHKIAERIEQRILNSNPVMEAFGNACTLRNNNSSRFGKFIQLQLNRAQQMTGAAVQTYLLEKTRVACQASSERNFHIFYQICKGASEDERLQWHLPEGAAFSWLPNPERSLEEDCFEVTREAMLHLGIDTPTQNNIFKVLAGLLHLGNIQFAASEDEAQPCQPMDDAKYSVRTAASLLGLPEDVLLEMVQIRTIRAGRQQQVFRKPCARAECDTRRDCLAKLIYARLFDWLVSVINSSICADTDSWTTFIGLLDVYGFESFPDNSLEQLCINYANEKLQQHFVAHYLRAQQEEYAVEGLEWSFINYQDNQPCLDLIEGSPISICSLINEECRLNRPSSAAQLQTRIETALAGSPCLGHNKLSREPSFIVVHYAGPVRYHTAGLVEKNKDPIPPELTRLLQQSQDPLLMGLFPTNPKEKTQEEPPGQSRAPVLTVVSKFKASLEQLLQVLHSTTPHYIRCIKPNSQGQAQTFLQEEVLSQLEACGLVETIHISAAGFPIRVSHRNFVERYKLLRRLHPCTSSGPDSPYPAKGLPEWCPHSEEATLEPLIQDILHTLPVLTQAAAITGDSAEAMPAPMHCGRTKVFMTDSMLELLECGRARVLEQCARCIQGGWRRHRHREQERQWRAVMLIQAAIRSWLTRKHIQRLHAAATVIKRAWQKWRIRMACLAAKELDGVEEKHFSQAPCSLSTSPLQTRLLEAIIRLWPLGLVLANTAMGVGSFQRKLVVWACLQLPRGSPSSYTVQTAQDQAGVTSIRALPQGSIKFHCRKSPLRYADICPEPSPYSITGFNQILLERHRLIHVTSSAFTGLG
Sequence of UniProt Q6N063 (Q6N063 whole entry, looked up): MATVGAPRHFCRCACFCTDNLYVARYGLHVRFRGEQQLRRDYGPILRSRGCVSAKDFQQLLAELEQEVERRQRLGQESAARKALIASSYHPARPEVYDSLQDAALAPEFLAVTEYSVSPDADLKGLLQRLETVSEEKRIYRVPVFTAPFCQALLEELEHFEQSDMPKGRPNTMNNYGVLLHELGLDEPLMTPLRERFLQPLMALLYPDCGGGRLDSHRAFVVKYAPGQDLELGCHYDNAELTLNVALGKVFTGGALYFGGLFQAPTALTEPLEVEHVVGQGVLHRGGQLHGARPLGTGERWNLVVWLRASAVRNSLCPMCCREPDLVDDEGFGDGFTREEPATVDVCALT

Target	log2 fold change (saracatinib)	log2 fold change (alvocidib)	log2 fold change (Tubastatin A)	log2 fold change [1]	log2 fold change (defactinib)	log2 fold change (rucaparib)	log2 fold change [2]	log2 fold change (encorafenib)	log2 fold change [3]	log2 fold change [4]	log2 fold change (zotarolimus)	log2 fold change (idasanutlin)	log2 fold change (alisertib)	log2 fold change [5]	log2 fold change (gefitinib)	log2 fold change [6]	log2 fold change (lapatinib)	log2 fold change (pictilisib)	log2 fold change (sotrastaurin)	log2 fold change (filanesib)
NKAP (UniProt Q8N5F7)	0.067	-0.142	0.093	-0.296	0.092	0.055	0.085	0.149	0.039	-0.005	0.112	0.115	0.037	-0.051	-0.029	-0.13	0.09	-0.013	–	–
MT-ND2 (UniProt P03891)	-0.183	-0.321	-0.044	0	-0.008	–	-0.295	–	0.085	-0.029	0.065	-0.143	0.04	-0.131	0.106	0.074	-0.008	0.139	–	–
NDUFB1 (UniProt O75438)	–	-0.042	-0.09	-0.01	-0.021	-0.035	–	0.001	0.034	0.031	-0.055	0.029	-0.062	-0.08	0.083	0.076	-0.028	-0.196	0.015	-0.029
NEU3 isoform 2 (UniProt Q9UQ49)	–	–	–	0.091	–	–	–	–	–	–	–	–	–	0.301	–	–	-0.126	–	0.004	-0.286
MRM2 (UniProt Q9UI43)	0.173	-0.364	-0.07	0.033	-0.24	–	0.004	–	0.101	–	0.11	0.518 (active)	–	0.078	0.066	–	0.108	–	–	–
NRGN (UniProt Q92686)	–	–	–	0.01	–	–	–	–	–	-0.831	–	0.023	–	-0.108	-0.012	–	0.107	0.404	–	–
MYH16 (UniProt Q9H6N6)	–	0.138	-0.069	-0.075	0.013	–	–	–	-0.171	0.886 (active)	-0.118	-0.066	0.163	-0.052	-0.03	-0.031	0.204	-0.448	-0.224	-0.263
NOLC1 isoform 3 (UniProt Q14978)	–	0.083	–	0.018	–	–	–	–	–	–	-0.013	–	–	–	–	–	–	–	–	–
MITF (UniProt O75030)	–	–	–	0.034	0.111	-0.186	–	-0.058	0.064	0.122	–	-0.042	0.008	–	-0.13	0	–	-0.397	-0.08	0.106
NOS1AP (UniProt O75052)	–	0.179	-0.112	-0.089	0.193	-0.403	–	0.092	-0.074	–	-0.098	–	0.353	-0.09	–	-0.118	-0.1	–	–	–
MYO19 (UniProt Q96H55)	-0.066	0.001	–	-0.046	0.093	–	0.09	–	0.103	-0.083	0.071	-0.116	–	0.081	0.024	–	0.276	0.567 (active)	–	–
NIPSNAP2 (UniProt C9J7B1)	–	–	–	–	–	–	–	–	–	–	–	-0.38	-0.041	–	–	-0.047	–	–	-0.073	0.05
NELFCD (UniProt Q8IXH7)	-0.114	-0.378	–	0.024	-0.228	–	-0.002	–	-0.085	0.006	-0.071	0	–	0.179	-0.052	–	-0.006	-0.061	–	–
MLH1 (UniProt P40692)	-0.103	-0.235	0.158	–	–	–	-0.168	–	–	–	0.024	0.03	-0.171	-0.135	–	-0.1	0.091	0.083	–	–
MOB3B (UniProt Q86TA1)	–	-0.428	-0.03	-0.324	-0.252	–	–	–	0.078	0.355	-0.087	-0.24	-0.001	0.04	0.384	-0.011	-0.033	0.067	–	–
MYSM1 (UniProt Q5VVJ2)	–	–	–	–	–	0.003	–	0.13	–	-0.063	–	–	–	–	–	–	–	–	-0.294	-0.007
NA, A0A494C071	0.033	0.062	-0.197	–	0.044	-0.359	-0.062	0.027	0.124	-0.265	-0.011	-0.392	0.016	–	0.367	0.143	–	0.277	–	–
NASP isoform 2 (UniProt P49321)	–	–	–	–	–	–	–	–	–	–	–	–	-0.129	–	–	-0.58	–	–	–	–
OXR1 isoform 2 (UniProt Q8N573)	-0.138	0.051	-0.038	–	-0.067	-0.008	0.092	-0.022	0.047	-0.175	-0.014	-0.009	–	0.018	0.014	–	-0.061	-0.073	–	–
NA (UniProt J3KR12)	–	–	–	–	–	–	–	–	–	0.123	–	–	-0.116	–	-0.134	0.077	–	–	–	–
OGFOD2 (UniProt Q6N063)	0.095	-0.035	-0.08	0.094	-0.076	-0.029	0.009	0.133	0.032	-0.275	0.034	0.073	0.007	–	0.071	-0.033	–	-0.144	–	–
ORC3 (UniProt Q9UBD5)	–	–	–	–	–	0.061	–	0.032	–	–	–	-0.167	–	–	–	–	–	–	–	–
NAP1L1 (UniProt B7Z9C2)	-0.168	–	–	0.041	-0.117	-0.041	-0.706	-0.114	-0.007	-0.116	–	-0.004	0.258	–	0.03	0.066	–	0.111	–	–
NMU (UniProt P48645)	-0.017	0.044	0.149	-0.055	-0.08	-0.076	-0.09	0.034	-0.042	0.259	-0.018	0.057	–	-0.156	0.162	–	-0.047	-0.3	–	–
MRPS16 (UniProt Q9Y3D3)	–	-0.098	0.008	-0.115	0.043	0.084	–	0.138	0	-0.102	0.04	-0.348 (active)	0.02	-0.054	-0.045	-0.011	0.039	-0.03	-0.039	0.044
